Compounds without any hit were thinned out: in the full panel of roughly 83,000, 20% have a hit.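 Cell lines were cultured in 96-well plates, exposed to a single compound concentration, and assessed for percent growth 48 hours later.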 Calls of active or inactive are those of the source. The calls were made as follows: active = growth percent below 10; inactive = the rest.
Assays:
Test in all cases: NCI-60 one-dose screen, 48 h (100 = growth as untreated, 0 = no growth, -100 = all killed)
SR leukemia = conditions: 10 µM unless noted
RPMI-8226 leukemia = conditions: 10 µM unless noted
OVCAR-8 ovarian = conditions: 10 µM unless noted
OVCAR-5 ovarian = conditions: 10 µM unless noted
OVCAR-4 ovarian = conditions: 10 µM unless noted
SK-OV-3 ovarian = conditions: 10 µM unless noted
IGROV1 ovarian = conditions: 10 µM unless noted
OVCAR-3 ovarian = conditions: 10 µM unless noted
HS 578T breast = conditions: 10 µM unless noted
NCI/ADR-RES ovarian = conditions: 10 µM unless noted
T-47D breast = conditions: 10 µM unless noted
BT-549 breast = conditions: 10 µM unless noted
MDA-MB-435 melanoma = conditions: 10 µM unless noted
SW-620 colon = conditions: 10 µM unless noted
MCF7 breast = conditions: 10 µM
HCT-116 colon = conditions: 10 µM unless noted
HCC-2998 colon = conditions: 10 µM unless noted
KM12 colon = conditions: 10 µM unless noted

Measured: growth

C=CCOc1ccc(N=NC(C#N)C#N)cc1
active: SR leukemia 8.51% | RPMI-8226 leukemia 2.95% | T-47D breast -2.81%
inactive: OVCAR-8 ovarian 86.9% | OVCAR-5 ovarian 93.8% | OVCAR-4 ovarian 31.6% | SK-OV-3 ovarian 52.7% | IGROV1 ovarian 53.3% | OVCAR-3 ovarian 39.7% | HS 578T breast 88.6% | NCI/ADR-RES ovarian 103% | BT-549 breast 92.1% | MDA-MB-435 melanoma 88.3% | SW-620 colon 40.4% | MCF7 breast 22.6% | HCT-116 colon 46.8% | HCC-2998 colon 101% | KM12 colon 100%

O=C(Nc1ccccc1)c1cc(Cl)ccc1O
inactive: SR leukemia 48.7% | RPMI-8226 leukemia 19.9% | OVCAR-8 ovarian 44.9% | OVCAR-5 ovarian 94.1% | OVCAR-4 ovarian 41.3% | SK-OV-3 ovarian 73.6% | IGROV1 ovarian 58.9% | OVCAR-3 ovarian 37.4% | HS 578T breast 29% | NCI/ADR-RES ovarian 74.6% | T-47D breast 23.4% | BT-549 breast 57.5% | MDA-MB-435 melanoma 39.3% | SW-620 colon 63.3% | MCF7 breast 81.9% | HCT-116 colon 51% | HCC-2998 colon 89.1%

Cc1ccc2nc(C[n+]3ccc4ccccc4c3)ccc2c1
inactive: SR leukemia 62.8% | RPMI-8226 leukemia 30.5% | OVCAR-8 ovarian 57.8% | OVCAR-5 ovarian 79.7% | OVCAR-4 ovarian 43.8% | SK-OV-3 ovarian 70% | IGROV1 ovarian 59.7% | OVCAR-3 ovarian 52.8% | HS 578T breast 90.8% | NCI/ADR-RES ovarian 104% | T-47D breast 32.2% | BT-549 breast 21.7% | MDA-MB-435 melanoma 54.7% | SW-620 colon 80.2% | MCF7 breast 35.6% | HCC-2998 colon 71.2%

Cc1c2ccccc2c(C)c2c1ccc1ccccc12
inactive: SR leukemia 63.8% | RPMI-8226 leukemia 84.3% | OVCAR-8 ovarian 98.8% | OVCAR-5 ovarian 95.6% | OVCAR-4 ovarian 89.9% | SK-OV-3 ovarian 99.4% | IGROV1 ovarian 81% | OVCAR-3 ovarian 105% | HS 578T breast 98% | NCI/ADR-RES ovarian 106% | T-47D breast 65.3% | BT-549 breast 98.8% | MDA-MB-435 melanoma 92% | SW-620 colon 99.9% | MCF7 breast 32.2% | HCT-116 colon 81.3% | HCC-2998 colon 104% | KM12 colon 89.3%

N#CSCc1ccc(CSC#N)c(Cl)c1
active: SR leukemia 6.77%
inactive: RPMI-8226 leukemia 41.9% | OVCAR-8 ovarian 95.6% | OVCAR-5 ovarian 96.7% | OVCAR-4 ovarian 85.2% | SK-OV-3 ovarian 115% | IGROV1 ovarian 91.2% | OVCAR-3 ovarian 77.9% | HS 578T breast 94.1% | NCI/ADR-RES ovarian 77.9% | T-47D breast 68.4% | BT-549 breast 56.5% | MDA-MB-435 melanoma 40.6% | SW-620 colon 25.4% | MCF7 breast 22.7% | HCT-116 colon 43.6% | HCC-2998 colon 102% | KM12 colon 69.3%

NC(=S)N/N=C/c1ccc(Cl)s1
inactive: SR leukemia 95.6% | RPMI-8226 leukemia 100% | OVCAR-8 ovarian 106% | OVCAR-5 ovarian 111% | OVCAR-4 ovarian 109% | SK-OV-3 ovarian 109% | IGROV1 ovarian 106% | OVCAR-3 ovarian 105% | HS 578T breast 103% | NCI/ADR-RES ovarian 108% | T-47D breast 89.8% | BT-549 breast 112% | MDA-MB-435 melanoma 104% | SW-620 colon 105% | MCF7 breast 104% | HCT-116 colon 93.4% | HCC-2998 colon 111% | KM12 colon 101%

O=C1c2ccccc2C(=O)c2sc(Nc3ccc(Cl)cc3)nc21
inactive: OVCAR-8 ovarian 10.6% | SK-OV-3 ovarian 100% | IGROV1 ovarian 34.8% | HS 578T breast 70.6% | NCI/ADR-RES ovarian 16.8% | T-47D breast 29.2% | BT-549 breast 75.9% | HCC-2998 colon 57.6% | KM12 colon 60.1%
active: SR leukemia 4.26% | RPMI-8226 leukemia 7.64% | OVCAR-5 ovarian -62.5% | OVCAR-4 ovarian 1.65% | OVCAR-3 ovarian -39.6% | MDA-MB-435 melanoma -87.5% | SW-620 colon -40% | MCF7 breast -60.3% | HCT-116 colon -36.6%

N#CSCc1c(Cl)cccc1Cl
active: OVCAR-3 ovarian 4.78% | HCT-116 colon 4.1%
inactive: SR leukemia 59.5% | RPMI-8226 leukemia 47.7% | OVCAR-8 ovarian 100% | OVCAR-5 ovarian 106% | OVCAR-4 ovarian 35.2% | SK-OV-3 ovarian 96.6% | IGROV1 ovarian 11.5% | HS 578T breast 80.6% | NCI/ADR-RES ovarian 95.4% | T-47D breast 79.9% | BT-549 breast 88.4% | MDA-MB-435 melanoma 29.6% | SW-620 colon 34.7% | MCF7 breast 33.3% | HCC-2998 colon 70% | KM12 colon 48.1%

From PubChem BioAssay (NCI)
